Compounds without any hit were thinned out: in the full panel of roughly 83,000, 20% have a hit.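 Results are percent growth after 48 hours of single-concentration exposure. 100 means growth as in untreated cells, lower positive values show inhibition; negative values down to -100 show cell death.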 The source made the active and inactive calls. How the source made its calls: active means growth percent below 10; inactive means the rest.

The subject of this assay is UACC-62 melanoma. The experiment in a line: NCI-60 one-dose screen, 48 h (100 = growth as untreated, 0 = no growth, -100 = all killed). The settings on record: 10 µM unless noted.
`Cn1cc(-c2csc(-c3ccc(Cl)cc3)n2)c2cccnc21`: the growth was -38.5% [100 µM] (active). The same measure for `COc1cc(-c2nc(SCCC(C)C)nc(Nc3ccccc3Cl)c2C#N)cc(OC)c1OC`: 81% (inactive); for `CCn1c(=S)[nH]c2c(=O)n(C)c(=O)n(C)c21`: 116% (inactive); for `c1ccc(CNc2c3ccccc3nc3ccccc23)cc1`: 61% (inactive). For the compound `COCCn1c(-c2csc(-c3cn(C)c4ccc(OC)cc34)n2)cc2cccnc21`, the growth is 82.1% (inactive). Under `CCOC(=O)CSc1ncnc2c1c(-c1ccccc1)c(-c1ccccc1)n2-c1ccc(C)cc1` stands 57.1% (inactive). As for `COc1cc2oc(-c3cccc(NC(=O)c4cccc(Br)c4)c3)cc(=O)c2c(OC)c1OC`, the growth is 57.1% (inactive). As to `Cc1ccc(Cl)cc1Nc1nc(C(F)(F)F)ccc1C(=O)N/N=C/c1cccnc1`, the growth is 27.6% (inactive). Consider `Cn1c(=O)c2c(nc(NC3=NS(=O)(=O)c4ccccc43)n2CC(=O)N2CCc3ccccc32)n(C)c1=O`, for which the growth is 97.6% (inactive). Under `Cc1cccc(Cl)c1NC(=O)c1ccc2nc(NC(=O)NCCN(C)C)sc2c1` stands 97.3% (inactive); under `CCOC(=O)c1c(C)nc2c(c1N)CC(=O)N2Cc1cc(F)cc(Cl)c1`, 78% (inactive). Under `COC(C(=O)[C@@H](O)[C@@H](C)O)[C@@H]1Cc2cc3cc(O[C@H]4C[C@@H](O[C@H]5C[C@@H](O)[C@H](O)C(C)O5)[C@H](O)C(C)O4)cc(O)c3c(O)c2C(=O)[C@H]1O[C@H]1C[C@@H](O[C@H]2C[C@@H](O[C@H]3C[C@@H](OC)[C@H](O)C(C)O3)[C@@H](O)C(C)O2)[C@H](O)C(C)O1` (stereo not given in full) stands 0.169% (active). Take `CN([O-])c1nc(N(C)[O-])nc(N2CCOCC2)n1.CN([O-])c1nc(N(C)[OH2+])nc(N2CCOCC2)n1.[Fe+3]`: the growth was 81.6% [100 µM] (inactive). As to `CCOP(=O)(OCC)c1nc(-c2ccccc2)oc1NCc1cccnc1`, the growth was 106% (inactive). As for `CCn1c(SCC(=O)c2ccc(Br)cc2)nnc1-c1ccncc1`, the growth is 96.8% (inactive). Under `CCCCNc1ccc(C#N)c(OCCN(CC)CC)c1` stands 103% (inactive); under `N#Cc1c(-c2ccc(Cl)cc2)nc(NN=Cc2cccc(O)c2)nc1N1CCOCC1`, 94.1% (inactive); under `CS(=O)(=O)Nc1cc(-c2ccc3ncnc(Nc4c(Cl)ccc5c4OCO5)c3c2)cnc1Cl`, -52% (active).

For `Fc1cccc(CNc2c3ccccc3nc3ccccc23)c1F`, the growth was 75.7% (inactive). The same measure for `COC(=O)CNC(=O)[C@H](Cc1ccccc1)NCc1ccncc1`: 99.3% (inactive); for `O=C(NCCCN1CCOCC1)c1cccc(N2C(=O)/C(=C/c3ccc(F)cc3)SC2=S)c1`: 88.4% (inactive); for `O=[N+]([O-])/C(=C/C=C/c1ccccc1)c1ccccc1`: 70.5% (inactive).

For `Cn1cc(-c2csc(-c3c[nH]c4ccc(Br)cc34)n2)c2cnccc21`, the growth is -90.6% (active). `C=C(C)[C@@H]1CC[C@]2(C(=O)N3CCN(C)CC3)CC[C@]3(C)[C@H](CC[C@@H]4[C@@]5(C)CC(=C/c6ccncc6)/C(=N/O)C(C)(C)[C@@H]5CC[C@]43C)[C@@H]12`: the growth was 78.5% (inactive).

Consider `COc1cc(N2C(=O)[C@H](O)C2c2ccc(SC)cc2)cc(OC)c1OC` (stereo not given in full), for which the growth is 33.8% (inactive). The same measure for `CCCCC(=O)c1ccco1`: 94.9% (inactive); for `C=C(C)[C@@H]1CC[C@]2(C)[C@H](CC=C3[C@@H]4[C@H](C)[C@@H](C)CC[C@]4(CO)CC[C@]32C)[C@@]1(C)CCCN`: 79.4% (inactive); for `COc1ccc2[nH]cc(-c3nc(-c4c[nH]c5ccncc45)cs3)c2c1`: 84.2% (inactive).

With `Oc1ccc(CN2CCC(N3CCCCC3)CC2)c2cccnc12`, the growth was 14.9% (inactive). Under `CC(C)(C)c1cc(-c2nc3ccc(N4CCN(S(C)(=O)=O)CC4)cc3[nH]2)cc(C(C)(C)C)c1O` stands 94.5% (inactive); under `COc1ccc2c(c1)c(-c1noc(C(=O)c3cn(C)c4ccc(Br)cc34)n1)cn2C`, 93% (inactive). For the compound `C[C@H](NC(=O)[C@@H](C)N)[C@H](Oc1ccc2c(cnn2-c2ccc(F)cc2)c1)c1ccc2c(c1)OCCO2`, the growth is -22.3% (active). Under `C=C(C)[C@@H]1CC[C@]2(C(=O)O)CC[C@]3(C)[C@H](CC[C@@H]4[C@@]5(C)C[C@@H](Cc6cn(CCO[C@@H]7O[C@H](COC(C)=O)[C@H](OC(C)=O)[C@H](OC(C)=O)[C@H]7OC(C)=O)nn6)[C@H](O)C(C)(C)[C@@H]5CC[C@]43C)[C@@H]12` stands 63.7% (inactive). The same measure for `CCN(CC)CCOc1ccc(-c2c(-c3ccccc3)c(=O)oc3ccccc23)cc1`: 82.7% (inactive); for `COc1ccc2c(O)c(/C=C3\N=Nc4ccccc43)oc2c1C[C@@H]1CCNC[C@H]1F`: 76% (inactive); for `COc1cc(OC)cc(C2=C3CC[C@@H]4[C@H](CC[C@]5(C)C(=O)CC[C@@H]45)C3=CC3C(O)c4cccnc4N4C(=O)COC234)c1` (stereo not given in full): 94.1% (inactive).

With `CC(=O)N1N=C(c2ccc(Nc3nc(Nc4ccc(Cl)cc4)nc(Nc4ccc(Cl)cc4)n3)cc2)CC1c1ccco1` (stereo not given), the growth was 89.9% (inactive).

On to `CCS/C(Nc1ccccc1)=C(\C#N)C(=O)N/N=C/c1ccc(Cl)cc1Cl`, for which the growth was 26.6% (inactive). The same measure for `CCOC(=O)C(=Cc1cccc(Cl)c1)C(=O)OCC`: -9.18% (active); for `CN[C@]12CC3(C=CC(=O)C=C3)O[C@@]1(Cc1ccc(OC)cc1)N(C)C(=O)N2`: -43% (active).

Source of the values: PubChem BioAssay (NCI).
